Test results reported in PubChem BioAssay AID1159580 (chemical genetic matrix, 2015).
Hit rate of the full screen: of about 5,500 compounds, about 2,000 (36%) were called active. Another 18% or so got no clear call; they are omitted. Cut-off read from the data, not from the text of the source: active = normalized growth mostly below about 0.91 (no sharp cut-off); inconclusive = no clear call, values can overlap the other calls; inactive = mostly above about 0.92. This is one part of the list.

Assay: chemical genetic growth profiling, strain panel (AID 1159580);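 note: tested at 20 µM; growth read once vehicle control cultures reached saturation at 30 °C; 1 = growth at the plate median or of vehicle wells; lower values mean less growth of the strain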
Settings: growth OD
[1] = S. cerevisiae deletion strains, locus YAL013W, strain DEP1, stronger effect = lower value
[2] = S. cerevisiae deletion strains, locus YBR229C, strain ROT2, stronger effect = lower value
[3] = S. cerevisiae deletion strains, locus YCL061C, strain MRC1, stronger effect = lower value
[4] = S. cerevisiae deletion strains, locus YDL101C, strain DUN1, stronger effect = lower value
[5] = S. cerevisiae deletion strains, locus YDR150W, strain NUM1, stronger effect = lower value
[6] = S. cerevisiae deletion strains, locus YEL061C, strain CIN8, stronger effect = lower value
[7] = S. cerevisiae deletion strains, locus YGR078C, strain PAC10, stronger effect = lower value
[8] = S. cerevisiae deletion strains, locus YHR030C, strain SLT2, stronger effect = lower value
[9] = S. cerevisiae deletion strains, locus YHR087W, strain rtc3, stronger effect = lower value
[10] = S. cerevisiae deletion strains, locus YJR043C, strain POL32, stronger effect = lower value
[11] = S. cerevisiae deletion strains, locus YJR075W, strain HOC1, stronger effect = lower value
[12] = S. cerevisiae deletion strains, locus YKL190W, strain CNB1, stronger effect = lower value
[13] = S. cerevisiae deletion strains, locus YLR039C, strain RIC1, stronger effect = lower value
[14] = S. cerevisiae deletion strains, locus YLR058C, strain SHM2 (second series), stronger effect = lower value
[15] = S. cerevisiae deletion strains, locus YLR085C, strain ARP6, stronger effect = lower value
[16] = S. cerevisiae deletion strains, locus YLR262C, strain YPT6, stronger effect = lower value
[17] = S. cerevisiae deletion strains, locus YML094W, strain GIM5, stronger effect = lower value
[18] = S. cerevisiae deletion strains, locus YMR219W, strain ESC1, stronger effect = lower value
[19] = S. cerevisiae deletion strains, locus YMR263W, strain SAP30, stronger effect = lower value
[20] = S. cerevisiae deletion strains, locus YMR307W, strain GAS1, stronger effect = lower value
[21] = S. cerevisiae deletion strains, locus YNL128W, strain TEP1, stronger effect = lower value
[22] = S. cerevisiae deletion strains, locus YNL153C, strain GIM3, stronger effect = lower value
[23] = S. cerevisiae deletion strains, locus YNL298W, strain CLA4 (second series), stronger effect = lower value
[24] = S. cerevisiae deletion strains, locus YNL322C, strain KRE1, stronger effect = lower value
[25] = S. cerevisiae deletion strains, locus YNR030W, strain Alg12, stronger effect = lower value
[26] = S. cerevisiae deletion strains, locus YPL055C, strain LGE1, stronger effect = lower value
[27] = S. cerevisiae deletion strains, locus YPL241C, strain CIN2, stronger effect = lower value
[28] = S. cerevisiae deletion strains, locus YPR135W, strain CTF4, stronger effect = lower value
[29] = S. cerevisiae deletion strains, locus YDL134C, strain PPH21, stronger effect = lower value

Measured: normalized growth

CC(C)c1ccc(NC(=S)NC(=O)c2ccc(C(F)(F)F)cc2)cc1
inactive: [1] 1 | [2] 1.02 | [3] 1.01 | [4] 1.01 | [5] 1 | [6] 1.02 | [7] 1.02 | S. cerevisiae deletion strains, locus YGR229C, strain SMI1, stronger effect = lower value 1.02 | [8] 1.1 | [9] 1.02 | [10] 1.01 | [11] 1 | [12] 1.02 | [13] 1.09 | [14] 1.02 | [16] 1.07 | [17] 1.02 | [18] 1.01 | [19] 1 | [20] 1.3 | [21] 1.02 | [22] 0.989 | [23] 1.06 | [24] 1.01 | [25] 1.01 | [26] 0.997 | [27] 1.13 | [28] 1.09
active: [15] 1.23 [resistant]

CC(C)c1ccc(NC(=S)NC(=O)c2ccccc2)cc1
inactive: S. cerevisiae deletion strains, locus YAR019C, strain CDC15, stronger effect = lower value 0.964 | S. cerevisiae deletion strains, locus YBL105C, strain PKC1, stronger effect = lower value 0.952 | S. cerevisiae deletion strains, locus YBR135W, strain CKS1, stronger effect = lower value 0.957 | S. cerevisiae deletion strains, locus YBR136W, strain MEC1, stronger effect = lower value 0.963 | S. cerevisiae deletion strains, locus YBR160W, strain CDC28, stronger effect = lower value 0.961 | S. cerevisiae deletion strains, locus YDL017W, strain CDC7, stronger effect = lower value 0.96 | S. cerevisiae deletion strains, locus YDL028C, strain MPS1, stronger effect = lower value 0.953 | [4] 0.96 | S. cerevisiae deletion strains, locus YDL108W, strain KIN28, stronger effect = lower value 0.971 | S. cerevisiae deletion strains, locus YDL132W, strain cdc53, stronger effect = lower value 0.953 | S. cerevisiae deletion strains, locus YDL214C, strain PRR2, stronger effect = lower value 0.939 | S. cerevisiae deletion strains, locus YDR052C, strain DBF4, stronger effect = lower value 0.962 | S. cerevisiae deletion strains, locus YDR054C, strain cdc34, stronger effect = lower value 0.94 | S. cerevisiae deletion strains, locus YDR226W, strain ADK1, stronger effect = lower value 0.955 | S. cerevisiae deletion strains, locus YDR477W, strain SNF1, stronger effect = lower value 0.923 | S. cerevisiae deletion strains, locus YER123W, strain YCK3, stronger effect = lower value 0.959 | S. cerevisiae deletion strains, locus YER133W, strain GLC7, stronger effect = lower value 0.938 | S. cerevisiae deletion strains, locus YFL009W, strain cdc4, stronger effect = lower value 0.952 | S. cerevisiae deletion strains, locus YFL029C, strain CAK1, stronger effect = lower value 0.953 | S. cerevisiae deletion strains, locus YFR003C, strain YPI1, stronger effect = lower value 0.961 | S. cerevisiae deletion strains, locus YFR019W, strain FAB1, stronger effect = lower value 0.999 | S. cerevisiae deletion strains, locus YFR028C, strain CDC14, stronger effect = lower value 0.958 | S. cerevisiae deletion strains, locus YGR040W, strain KSS1, stronger effect = lower value 0.918 | S. cerevisiae deletion strains, locus YGR052W, strain FMP48, stronger effect = lower value 1.03 | S. cerevisiae deletion strains, locus YGR092W, strain DBF2, stronger effect = lower value 0.851 | S. cerevisiae deletion strains, locus YHR079C, strain IRE1, stronger effect = lower value 0.882 | S. cerevisiae deletion strains, locus YHR082C, strain KSP1, stronger effect = lower value 0.974 | S. cerevisiae deletion strains, locus YHR205W, strain SCH9, stronger effect = lower value 0.904 | S. cerevisiae deletion strains, locus YIL147C, strain SLN1, stronger effect = lower value 0.963 | S. cerevisiae deletion strains, locus YJL095W, strain BCK1, stronger effect = lower value 0.883 | S. cerevisiae deletion strains, locus YJL128C, strain PBS2, stronger effect = lower value 0.94 | S. cerevisiae deletion strains, locus YJL157C, strain FAR1, stronger effect = lower value 0.923 | S. cerevisiae deletion strains, locus YJR016C, strain ILV3, stronger effect = lower value 0.958 | S. cerevisiae deletion strains, locus YJR066W, strain TOR1 (second series), stronger effect = lower value 0.906 | S. cerevisiae deletion strains, locus YJR066W, strain TOR1, stronger effect = lower value 0.891 | S. cerevisiae deletion strains, locus YKL048C, strain ELM1, stronger effect = lower value 0.968 | S. cerevisiae deletion strains, locus YKL067W, strain YNK1, stronger effect = lower value 0.953 | S. cerevisiae deletion strains, locus YKL101W, strain HSL1, stronger effect = lower value 0.957 | S. cerevisiae deletion strains, locus YKL193C, strain SDS22, stronger effect = lower value 0.954 | S. cerevisiae deletion strains, locus YKL203C, strain TOR2, stronger effect = lower value 0.96 | S. cerevisiae deletion strains, locus YLR113W, strain HOG1, stronger effect = lower value 0.919 | S. cerevisiae deletion strains, locus YLR133W, strain CKI1, stronger effect = lower value 0.941 | S. cerevisiae deletion strains, locus YLR403W, strain SFP1, stronger effect = lower value 0.879 | S. cerevisiae deletion strains, locus YML070W, strain DAK1, stronger effect = lower value 0.97 | S. cerevisiae deletion strains, locus YMR001C, strain CDC5, stronger effect = lower value 0.951 | S. cerevisiae deletion strains, locus YMR205C, strain PFK2 (second series), stronger effect = lower value 0.956 | S. cerevisiae deletion strains, locus YMR277W, strain FCP1, stronger effect = lower value 0.962 | S. cerevisiae deletion strains, locus YNL006W, strain LST8, stronger effect = lower value 0.966 | S. cerevisiae deletion strains, locus YNL020C, strain ARK1, stronger effect = lower value 0.926 | S. cerevisiae deletion strains, locus YNL161W, strain CBK1, stronger effect = lower value 0.959 | S. cerevisiae deletion strains, locus YNL183C, strain NPR1, stronger effect = lower value 0.957 | S. cerevisiae deletion strains, locus YNL207W, strain RIO2, stronger effect = lower value 0.953 | S. cerevisiae deletion strains, locus YNL222W, strain SSU72, stronger effect = lower value 0.959 | S. cerevisiae deletion strains, locus YNL307C, strain MCK1 (second series), stronger effect = lower value 0.91 | S. cerevisiae deletion strains, locus YOL078W, strain AVO1, stronger effect = lower value 0.956 | S. cerevisiae deletion strains, locus YOL136C, strain PFK27, stronger effect = lower value 0.959 | S. cerevisiae deletion strains, locus YOR061W, strain CKA2, stronger effect = lower value 0.904 | S. cerevisiae deletion strains, locus YOR119C, strain RIO1, stronger effect = lower value 0.921 | S. cerevisiae deletion strains, locus YOR231W, strain MKK1, stronger effect = lower value 0.911 | S. cerevisiae deletion strains, locus YOR329C, strain SCD5, stronger effect = lower value 0.956 | S. cerevisiae deletion strains, locus YPL031C, strain PHO85, stronger effect = lower value 0.898 | S. cerevisiae deletion strains, locus YPL153C, strain RAD53, stronger effect = lower value 0.921 | S. cerevisiae deletion strains, locus YPL204W, strain HRR25, stronger effect = lower value 0.933 | S. cerevisiae deletion strains, locus YPL209C, strain IPL1, stronger effect = lower value 0.954 | S. cerevisiae deletion strains, locus YPL256C, strain CLN2, stronger effect = lower value 0.92 | S. cerevisiae deletion strains, locus YPR025C, strain CCL1, stronger effect = lower value 0.955 | S. cerevisiae deletion strains, locus YPR106W, strain ISR1, stronger effect = lower value 0.958 | S. cerevisiae deletion strains, locus YPR111W, strain DBF20, stronger effect = lower value 0.964 | S. cerevisiae deletion strains, strain NNK1, stronger effect = lower value 0.967 | S. cerevisiae deletion strains, strain TSCII, stronger effect = lower value 0.947
active: [8] 0.797

O=C(NC(=S)Nc1ccccn1)c1ccccc1
inactive: [1] 0.962 | [2] 0.948 | [4] 0.942 | [29] 0.977 | [5] 0.956 | [7] 0.962 | [9] 1 | [10] 0.955 | [11] 0.988 | [14] 0.976 | [18] 0.964 | [19] 0.993 | [22] 0.933 | [24] 1
active: [6] 0.783 | [8] 0.401 | [13] 0.573 | [15] 0.428 | [16] 0.788 | [17] 0.777 | [20] 0.476 | [23] 0.67 | [25] 0.8 | S. cerevisiae deletion strains, locus YOL006C, strain TOP1, stronger effect = lower value 0.213 | [26] 0.825 | [27] 0.807 | [28] 0.552

O=C(NC(=S)NCc1ccncc1)c1ccccc1
inactive: [1] 1.02 | [2] 1.01 | [4] 1.01 | [5] 0.983 | [6] 1 | [7] 1.01 | [8] 1.05 | [9] 1 | S. cerevisiae deletion strains, locus YJL187C, strain SWE1, stronger effect = lower value 0.973 | [10] 0.997 | [11] 1.03 | [12] 1.01 | [13] 0.928 | [14] 1 | [15] 0.969 | [16] 0.978 | [17] 1.01 | [18] 1 | [19] 1 | [21] 1.01 | [22] 1 | [23] 1.04 | [24] 1 | [25] 1.02 | [26] 1 | [27] 1.02 | [28] 0.929 | S. cerevisiae strains, strain wild type, stronger effect = lower value 1.01

CCC(C(=O)Nc1ccc(C(F)(F)F)cc1)c1ccccc1 (stereo not drawn)
inactive: [1] 0.989 | [2] 0.984 | [3] 0.958 | [4] 0.956 | [29] 0.977 | [5] 0.952 | [6] 1.03 | [7] 0.958 | [8] 0.986 | [9] 0.998 | [10] 0.972 | [11] 0.96 | [12] 0.982 | [13] 0.923 | [14] 0.982 | [15] 0.925 | [16] 0.987 | [17] 0.981 | [18] 0.994 | [19] 0.99 | [21] 0.982 | [22] 0.968 | [23] 0.945 | [24] 0.99 | [25] 0.976 | [26] 1.01 | [27] 0.932 | [28] 0.906
